According to PubChem BioAssay AID1240 (Sanford-Burnham Center for Chemical Genomics, 2008):
Hit rate of the full screen: of about 50,000 compounds, about 800 (1.6%) showed an effect of 50% or more. Only a selection was taken, and strong results are over-represented in it overall.

target: Bcl-2-like protein 10 (Homo sapiens) (UniProt Q9HD36); test: TR3 peptide-Bcl-B binding displacers, biochemical primary FP assay, phenotype converters (AID 1240); conditions: GST-Bcl-B / FITC-TR3 peptide fluorescence polarization; stronger effect = higher value; compound at 3.75 mg/L;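 further: 0% = Bcl-B with tracer peptide and DMSO and 100% = tracer peptide lacking Bcl-B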
Sequence (Q9HD36 whole entry, looked up): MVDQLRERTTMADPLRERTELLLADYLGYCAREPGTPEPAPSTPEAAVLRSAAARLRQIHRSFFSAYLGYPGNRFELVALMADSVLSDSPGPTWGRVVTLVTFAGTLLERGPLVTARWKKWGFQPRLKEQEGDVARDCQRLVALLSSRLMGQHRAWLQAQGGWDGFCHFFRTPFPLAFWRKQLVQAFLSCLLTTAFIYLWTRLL

Row | Structure (SMILES) | displacement
1 | Cc1cc(C)c2oc(-c3cccc(NC(=O)COc4ccccc4[N+](=O)[O-])c3)nc2c1 | -24.2%
2 | O=C(Nc1ccc(Cl)cn1)c1ccc(-c2ccc([N+](=O)[O-])cc2)o1 | 13.9%
3 | O=C(C1=C(O)C(=O)N(c2nncs2)C1c1ccccc1F)c1cccs1 (configuration not stated) | 129%
4 | CSc1nc2sc3c(c2c(=O)[nH]1)CCN(Cc1ccccc1)C3 | 81%
5 | O=C1/C(=C/C2CC=CCC2)SC(=S)N1C1CCS(=O)(=O)C1 (configuration not stated) | 9.6%
6 | Cc1ccc(Nc2ccc([N+](=O)[O-])c3nonc23)cc1 | -2.1%
7 | O=C1C(=Cc2ccc(-c3ccccc3[N+](=O)[O-])o2)C(=O)c2ccccc21 | -3.3%
8 | Cc1ccc(N2C(=O)NC(=O)/C(=C\c3ccc(-c4ccc(C)c([N+](=O)[O-])c4)o3)C2=O)cc1 | 151%
9 | COc1ccc(N2C(=O)/C(=C\c3cc(OC)ccc3OC)SC2=S)cc1 | 28.3%
10 | Cc1c(NC(=O)/C=C/c2cn(-c3ccccc3)nc2-c2ccccc2)c(=O)n(-c2ccccc2)n1C | 70%
11 | Cc1ccc(-c2nc(-c3cccnc3)no2)cc1[N+](=O)[O-] | 21.4%
12 | O=c1sc2ccccc2c(N2CCN(c3ccccc3)CC2)c1[N+](=O)[O-] | -11.1%
13 | O=C(COc1cccc2ccccc12)NCc1cccnc1 | 8.3%
14 | COc1cc(/C=C2\SC(=S)N(CC(=O)O)C2=O)cc(OC)c1OC | -4%
15 | COc1ccc(/C=C2\C=C(c3ccc(C)cc3)OC2=O)cc1C | 10.4%
16 | O=C(COc1ccccc1Cl)Nc1ccc2oc(-c3ccncc3)nc2c1 | 136%
17 | COc1ccc(/C=C2\SC(N)=NC2=O)cc1 | 124%
18 | N#CC(C#N)=C/C(=C/C(C#N)C#N)c1ccccc1 | 109%
19 | COC(=O)c1sc(NC(=O)c2c(-c3c(Cl)cccc3Cl)noc2C)c(C#N)c1C | 3.1%
20 | CNC(=O)c1cc2cc(OC)ccc2n1CCN(C)C | -11.4%
21 | CCOC(=O)C1=C(C)N=c2s/c(=C/c3ccc(I)o3)c(=O)n2C1c1ccccc1OC (configuration not stated) | 14.5%
22 | Cc1ccc(C(=O)N2CCC(Cc3ccccc3)CC2)o1 | 6.7%

Row | Structure (SMILES) | displacement
23 | O=C(CCCN1C(=O)/C(=C\c2ccc(F)cc2)SC1=S)Nc1ccccc1O | -12.5%
24 | COc1ccc(C2CC(=O)C3=C(C2)Nc2ccccc2NC3c2cccc3ccccc23)cc1OC (configuration not stated) | 1.8%
25 | COc1ccc(N2C(=O)/C(=C/c3ccc(-c4ccccc4[N+](=O)[O-])o3)C(=O)NC2=S)cc1 | 15.9%
26 | Brc1ccc2nc(N3CCNCC3)nc(-c3ccccc3)c2c1 | -8.1%
27 | O=C(c1ccco1)N(C(=O)c1ccco1)c1cc(C(F)(F)F)ccc1Cl | -3.3%
28 | Cc1cc2[nH]c(=O)cc(-c3ccccc3)n2n1 | -5.3%
29 | CCOC(=O)C1=C(C)N=c2s/c(=C\c3ccccc3F)c(=O)n2C1c1ccc(OC)c(OC)c1 (configuration not stated) | 6.3%
30 | O=C1/C(=C/c2ccc(-c3ccccc3[N+](=O)[O-])o2)SC(=S)N1c1cccc(C(F)(F)F)c1 | -3%
31 | COc1ccc(-n2nc3cc(C)c(NC(=O)c4ccco4)cc3n2)cc1 | 5.1%
32 | O=c1/c(=C/c2cccc(Br)c2)sc2nc3ccccc3n12 | 14.5%
33 | Cn1c(/C=C/c2cn(C)c3ccccc23)nc2ccccc2c1=O | 40.9%
34 | COc1cc(C(=O)Nc2ccc(Br)cn2)cc(OC)c1OC | -1.3%
35 | O=C(ON=C1c2ccccc2-c2ccccc21)c1ccc(Cl)cc1Cl | 13.1%
36 | C#CCn1cc(/C=C2\C(=O)NC(=O)N(c3ccc(Br)c(C)c3)C2=O)c2ccccc21 | 6.2%
37 | CN(C)Cc1c(O)ccc2cc(-c3nc4ccccc4s3)c(=O)oc12 | 110%
38 | O=C(N/N=C/c1cccnc1)c1cc(-c2ccc3ccccc3c2)n[nH]1 | -3.8%
39 | CC(=O)CC(c1ccccc1)S(=O)(=O)c1ccccc1C (configuration not stated) | 0.2%
40 | COc1cc(-c2ccccc2)nc(N)n1 | -5.4%
41 | CCOC(=O)C(=CNc1ccccc1C(C)C)C(=O)OCC | -7.2%
42 | COc1ccc(/C=C2\C=C(c3ccc(Br)cc3)OC2=O)cc1[N+](=O)[O-] | 70%
43 | CCN(CC)c1ccc(/C=C(\C#N)C(=O)Nc2ccc(OC)cc2)c(OC)c1 | -6.6%
44 | Cc1cccc(C=Nc2ccc(O)cc2)c1 | -8.4%

Row | Structure (SMILES) | displacement
45 | Cc1ccccc1NC(=O)c1ccc(C)c(S(=O)(=O)NCc2ccccc2)c1 | -9.5%
46 | COC(=O)c1ccc(NC(=S)NC(=O)/C=C/c2ccc(Br)cc2)cc1 | 13.2%
47 | O=C1c2ccccc2C(=O)C1C1=CC(c2ccccc2)C(c2ccccc2)N=N1 (configuration not stated) | -10%
48 | C#CCOc1c(Br)cc(/C=C2\C(=O)NC(=O)N(c3ccc(Cl)cc3)C2=O)cc1OC | -0.6%
49 | O=C(C1CCCC1)N1CCN(c2ccc(F)cc2)CC1 | -0.9%
50 | N=C(SC1CC(=O)N(c2cccc3ccccc23)C1=O)N1N=C(c2cccs2)CC1c1ccc(Br)cc1 (configuration not stated) | 85.7%
51 | CCOC(=O)c1ccc(NC(=O)c2cc(-c3cccs3)nc3ccccc23)cc1 | 4.7%
52 | O=C(N/N=C/c1ccc(Cl)cc1)c1ccc(O)cc1 | -1.1%
53 | CC(=O)c1ccc(N2CCN(C(=O)c3cccs3)CC2)c(F)c1 | -4.6%
54 | CCOc1ccc(C=Nc2ccc3c(c2)nc(C)n3C)cc1 | 6.5%
55 | COc1ccc(C(=O)NNC(=O)c2cccc(C)c2)c(OC)c1 | 3.3%
56 | COc1ccccc1/C=C1/SC(=O)N(CNc2cccc(Cl)c2)C1=O | 9.1%
57 | CCOc1ccc(N2C(=O)S/C(=C\c3ccc(C)cc3)C2=O)cc1 | -5.8%
58 | O=C(CSc1nc2sc3c(c2c(=O)[nH]1)CCCC3)NCc1ccccn1 | -0.6%
59 | CCOc1ccc2c(=O)c(-c3nc4ccccc4s3)coc2c1 | 7.8%
60 | O=C(CC(c1ccccc1)c1ccccc1)Nc1ccccc1Br | -11.6%
61 | CNC(=O)COc1ccc(C23CC4CC(CC(C4)C2)C3)cc1 | 1.4%
62 | COc1ccc(/C=c2\sc3nnc(-c4ccc(C)cc4)n3c2=O)c(OC)c1 | 73.8%
63 | O=C(c1ccccc1Cl)N1CCN(c2c(Cl)cccc2[N+](=O)[O-])CC1 | 8.5%
64 | O=C(O)CCCN1C(=O)/C(=C\c2ccc(-c3ccc(Br)cc3)o2)SC1=S | -65.6%
65 | COc1cc(OC)cc(C(=O)Nc2ccc(-c3nc4cc(C)cc(C)c4o3)cc2)c1 | 55.3%
66 | Cc1ccc(N=Cc2c(O)n(-c3ccccc3)c(=O)[nH]c2=O)cc1 | -5.6%

Row | Structure (SMILES) | displacement
67 | Cc1oc2ccc(OCc3c(F)cccc3Cl)cc2c1C(=O)O | 11.7%
68 | C=CCOc1c(Br)cc(/C=C2/N=C(c3ccccc3)OC2=O)cc1OC | -4.9%
69 | CCOc1ccc(N2C(=O)C3CC=CCC3C2=O)cc1 (configuration not stated) | 14.7%
70 | Cc1oc2c(CN3CCN(C)CC3)c(O)ccc2c(=O)c1-c1nc2ccccc2s1 | 11.7%
71 | O=C(O)CN(c1ccccc1)S(=O)(=O)c1ccccc1[N+](=O)[O-] | 4.7%
72 | COc1cc(Br)c(/C=c2/sc3nc4ccccc4n3c2=O)cc1OC | 132%
73 | O=C(COC(=O)CN1C(=O)c2ccccc2C1=O)Nc1cccc2ccccc12 | -8.1%
74 | CCC(C)c1ccccc1OCCn1cc(/C=C2/SC(=S)NC2=O)c2ccccc21 (configuration not stated) | 128%
75 | COc1ccc(Cl)cc1NC(=O)C1=C(C)NC(=O)NC1c1cccc2ccccc12 (configuration not stated) | 15.4%
76 | COc1ccc(NC(=O)CCN2C(=O)/C(=C/c3cccs3)SC2=S)cc1 | 82.8%
77 | CCOc1ccc(N(CC(=O)Nc2cccc3cccnc23)S(=O)(=O)c2ccccc2)cc1 | -39.5%
78 | O=C(N/N=C/c1cccnc1)c1ccco1 | 18.4%
79 | COc1ccc(C2=CC(c3cccs3)C=C(c3ccc(OC)cc3)O2)cc1 | 162%
80 | CCOC(=O)C1=C(c2ccccc2)N=c2s/c(=C\c3ccc(O)c(OC)c3)c(=O)n2C1c1ccccc1OC (configuration not stated) | 43.3%
81 | O=C(Nc1ccccc1)C1C2/C=C\CCCCC21 (configuration not stated) | -10.2%
82 | N#C/C(=C\c1cn(CC(=O)Nc2ccccc2)c2ccccc12)C(=O)Nc1ccccc1Cl | 126%
83 | COc1ccc(-c2csc(/C(C#N)=C/c3ccc(C)o3)n2)cc1OC | -31.7%
84 | CC1CCN(Cc2c(O)ccc3c4c(c(=O)oc23)CCC4)CC1 | 12.8%
85 | O=C1/C(=C/c2ccccc2[N+](=O)[O-])SC(=S)N1Cc1ccco1 | 16.5%
86 | Oc1ccc(Br)cc1C=NCc1ccco1 | 3.3%
87 | Cc1cccn2c(=O)c(C=O)c(N3CCC(C)CC3)nc12 | 17%
88 | CCOc1cc(/C=C2/SC(N)=NC2=O)ccc1OCc1ccc(F)cc1 | -15.9%

Row | Structure (SMILES) | displacement
89 | CC(NC(=O)CN(c1cccc(C(F)(F)F)c1)S(C)(=O)=O)c1ccccc1 (configuration not stated) | 0.7%
90 | O=C1S/C(=C/c2ccc(-c3ccc([N+](=O)[O-])cc3Cl)o2)C(=O)N1c1ccccc1 | 47.4%
91 | Nc1ccc2nc(SCC(=O)Nc3cccc(C(F)(F)F)c3)sc2c1 | -3.3%
92 | CCCCOC(=O)c1sc2nc(N)c(C#N)c(-c3ccc(OC)c(OC)c3)c2c1N | 167%
93 | COc1ccc(NC(=O)c2cc(-c3ccc(OC)cc3OC)nc3ccccc23)c(OC)c1 | -0.8%
94 | COc1ccc(NC(=O)CN(c2cc(OC)ccc2OC)S(C)(=O)=O)cc1 | 13.1%
95 | Cc1n[nH]c(C)c1Sc1ccccc1N=Cc1cc(Cl)cc([N+](=O)[O-])c1O | 117%
96 | O=c1c2c(nc3cc(-c4ccc(Cl)cc4)[nH]n13)CCS2 | 115%
97 | CC(=O)N(c1ccccc1)c1c(F)c(F)c(F)c(F)c1F | -8.8%
98 | COc1ccc(OC)c(/C=C/C(=O)Oc2cc(C)cc(C)c2)c1 | 11.8%
99 | O=C1N/C(=N\N=C\c2ccccc2F)SC1Cc1ccccc1[N+](=O)[O-] (configuration not stated) | 7.3%
100 | Cc1cc2nc(-c3cc(NC(=O)COc4ccc([N+](=O)[O-])cc4)ccc3O)oc2cc1C | 0.2%
101 | O=C(Nc1ccc(-c2nc3ccccc3c(=O)o2)cc1)c1cccc([N+](=O)[O-])c1 | -5.5%
102 | COc1ccc(COC(=O)C2=C(C)NC3=C(C(=O)CCC3)C2c2cccc3ccccc23)cc1 (configuration not stated) | 10.9%
103 | c1ccc(C2=C(c3ccccc3)N3CCN=C3S2)cc1 | 6.4%
104 | COc1ccc(Cl)cc1N=CC1=C(O)CC(C)(C)CC1=O | 3.1%
105 | COc1ccc(/C=C/C(=O)c2cccc([N+](=O)[O-])c2)cc1 | 14.9%
106 | CCCC(=O)Nc1ccc2nn(-c3ccc(F)cc3)nc2c1 | 0.6%
107 | COc1ccc(OC)c(/C=C2\SC(N3CCCC3)=NC2=O)c1 | -16.2%
